RECQ1 inh – qHTS Assay for Inhibitors of RecQ-Like Dna Helicase 1 (RECQ1). Potency, µM (titrated, usually from 57.3 µM), for inactives: at the top dose activity, negative = inhibition, hits mostly inhibitors. RECQ1 DNA unwinding, red fluorescence kinetic read. 240,000 tested, 0.54% active;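 also: plate controls were vehicle for no effect and no enzyme for full effect; nearly all actives have a fitted effect of over 30% in size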
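RECQ1T1 50 nM; forked duplex (20 bp + 30-nt ss tails) 200 nM, ATP 2 mM final; pH 8.0, 2 mM MgCl2, 2.5 ug/ml poly(dI-dC); 15 min compound preincubation; discontinuous kinetic read over 2 h at RT.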
FEN1 inhibitor – qHTS Assay for the Inhibitors of Human Flap endonuclease 1 (FEN1); P39748; Recombinant FEN1 flap cleavage, fluorescence, 15 min; Potency, µM (doses to about 114 µM), without a hit: top-dose activity change, negative = inhibition, actives largely listed as inhibitors; 390,000 tested, 0.35% active; AID 588795, 2011; also: nearly all actives have a fitted effect of over 65% in size
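Compounds are tested as a concentration series against 10 nM FEN1; after a 15 min room-temperature preincubation, 50 nM substrate starts cleavage, with plate reads at 0 and 15 min. Normalized responses are fitted by a Hill equation.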
APE1 inh – qHTS Assay for Inhibitors of the Human Apurinic/apyrimidinic Endonuclease 1 (APE1). recombinant APE1, TAMRA/BHQ-2 abasic DNA cleavage fluorescence. Potency, µM (highest dose often 65.8 µM), inactives show at the top dose activity change, negative = inhibition, hits mostly inhibitors. DNA repair nuclease/redox regulator APEX1 (Homo sapiens), P27695. AID 2517, 2012. 350,000 tested, 0.35% active;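 also: plate controls were vehicle for no effect and reference inhibitor for full effect; nearly all actives have a fitted effect of over 55% in size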
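Compound pre-exposure to 0.75 nM APE1, 15 min at ambient temperature. Reaction initiated with 50 nM TAMRA/BHQ-2 THF substrate, read immediately in kinetic mode, 525 nm excitation, 598 nm emission.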
WRN inhibitor – qHTS for Inhibitors of WRN Helicase; Bifunctional 3'-5' exonuclease/ATP-dependent helicase WRN (Homo sapiens), Q14191; WRN helicase unwinding, fluorescent forked duplex, kinetic; Potency, µM (titrated, usually from 114 µM), for the others: top-dose activity change, negative = inhibition, most hits filed as inhibitors; 360,000 tested, 0.46% active; AID 651768, 2012; also: nearly all actives have a fitted effect of over 55% in size
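Enzyme (20 nM final) and test compound sit together 15 min at room temperature before substrate addition. Substrate is a single-forked duplex oligonucleotide (100 nM) labelled with fluorophore and quencher, with 2 mM ATP; helicase unwinding raises red fluorescence, read kinetically.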
BLM helicase inh – qHTS Assay for Inhibitors of Bloom's syndrome helicase (BLM); recombinant BLM DNA unwinding, fluorescence dequenching; 350,000 tested, 0.2% active; Potency, µM (series often up to 56.1 µM), without a hit: top-dose activity change, negative = inhibition, hits mostly inhibitors; AID 2528, 2010; RecQ-like DNA helicase BLM (Homo sapiens), P54132;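 also: plate controls were vehicle for no effect and no enzyme for full effect; nearly all actives have a fitted effect of over 35% in size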
* marks the source's active call; other numbers are inactive results; i = inactive; ? = inconclusive; . = no result given; [ ] = another dose, or the depositor's remark. Sampled rows, rich in hits. Any-hit rate of the full collection: about 0.87%. Calls follow the shape of the dose curve; as a rule, active = well fitted curve in the direction sought with a large enough effect; inconclusive = small, poorly fitted or top-dose-only effect, or another doubt; inactive = no such curve, though single readings can be large; an effect the other way counts as inactive or inconclusive. Unless noted, % is scaled to controls: 0 for no effect and ±100 for the full control effect; potency is read from the fitted curve at half-maximal effect.

SMILES	RECQ1 inh	FEN1 inhibitor	APE1 inh	WRN inhibitor	BLM helicase inh
COc1ccc(OC)c(-c2nc3cc4ccccc4cc3nc2-c2ccccc2)c1	3.16µM*	-3.9%	-6.0%	-5.0%	-10.6%
O=c1[nH]cnc2n[nH]nc12	.	5.0%	.	.	.
Cc1sc2ccccc2[n+]1CCC[n+]1c(C)sc2ccccc21	.	-26.9%	.	.	.
CC(/C=C/c1ccco1)=N\NC(=O)c1cc(C)[nH]n1	31.6µM*	-14.8%	-5.8%	?	-23.7%
CCN(CC)C(=O)CSc1nc(-c2ccccc2)cc(-c2ccc(OC)cc2)c1C#N	.	3.3%	.	.	-5.0%
CO[C@H](C(=O)[C@@H](O)[C@@H](C)O)C1Cc2cc3cc(O[C@H]4C[C@@H](O[C@H]5C[C@@H](O)[C@H](O)[C@@H](C)O5)[C@@H](O)[C@@H](C)O4)c(C)c(O)c3c(O)c2C(=O)[C@H]1O[C@H]1C[C@@H](O[C@H]2C[C@@H](O[C@H]3C[C@](C)(O)[C@H](O)[C@@H](C)O3)[C@H](O)[C@@H](C)O2)[C@H](O)[C@@H](C)O1 (some centres undefined)	.	.	.	.	-6.1%
CNC(=O)c1ccc2nc(-c3ccco3)c(-c3ccco3)nc2c1	.	6.31µM*	.	.	.
CCOc1ccc(C=NNc2ccc(S(=O)(=O)Nc3ccccc3C(=O)O)cc2[N+](=O)[O-])cc1OC	.	79.4µM*	16.8µM*	?	.
CCOC(=O)C1=C(C)N=c2s/c(=C/c3ccccc3)c(=O)n2C1c1ccc(OC)c(OC)c1 (centres undefined)	-12.0%	-7.3%	-3.3%	14.9%	-0.3%
CC(C)[C@H](NC(=O)C1CCC(CNC(=O)[C@@H]2CCCN2C(=O)OC(C)(C)C)CC1)C(=O)O (some centres undefined)	.	3.8%	-2.8%	-0.3%	3.6%
Cc1ccc2occ(CC(=O)N(Cc3ccc(Cl)cc3)C3CCS(=O)(=O)C3)c2c1 (centres undefined)	.	-11.9%	.	.	-5.9%
C=C1C=C(C(F)F)n2ncc(C(=O)N3CCN(c4ccccn4)CC3)c2N1	.	-18.5%	.	.	.
CC(=O)Nc1cccc(/C(C)=N/Nc2ccc(S(=O)(=O)Nc3ccccc3C(=O)O)cc2[N+](=O)[O-])c1	.	79.4µM*	.	?	.
CC1(C)Cc2c(c(-c3ccco3)[nH]c(=O)c2C#N)CS1	31.6µM*	1.2%	-8.7%	-25.4%	-1.7%
O=C1c2ccccc2C(=O)c2c(O)ccc(O)c21	i	.	8.7%	.	-10.9%
CC(=O)Nc1ccc(NC(=O)C2CCN(S(=O)(=O)c3ccc4c(c3)CCCC(=O)N4)CC2)cc1	.	3.8%	.	.	3.2%
O=C(O)c1ccc2c(ccc3nn(-c4ccc(/C=C/c5ccc(-n6nc7ccc8cc(C(=O)O)ccc8c7n6)cc5[S+](=O)([O-])[O-])c([S+](=O)([O-])[O-])c4)nc32)c1	.	3.16µM*	.	.	.
Cc1ccc2nc(CSc3nnc(-c4ccco4)n3-c3ccccc3)cc(=O)n2c1	.	2.1%	.	1.6%	.
Cc1ccccc1NC(=O)CCn1nc(-c2ccccc2)c2ccccc2c1=O	.	-12.0%	.	.	-1.1%
COc1ccc(CC(=O)n2[nH]c(=O)ccc2=O)cc1OC	-4.7%	-6.3%	?	22.4µM*	2.0%
O=C(CCCn1c(=O)[nH]c2ccsc2c1=O)N1CCN(c2cccc(C(F)(F)F)c2)CC1	.	-3.5%	.	.	-2.9%
COC(=O)c1ccc(NC(=O)CC2C(=O)N(c3cccc(C)c3)C(=O)N2C2CCCC2)cc1 (centres undefined)	.	-24.2%	.	.	-3.6%
COc1ccc(CCC(=O)O)c(O)c1	i	-26.9%	15.8µM*	-13.3%	-6.9%
CCOc1ccc2nc(N3C(=O)/C(=C/c4ccc(Cl)cc4)NC3=S)sc2c1	-11.2%	1.9%	2.4%	0.8%	28.2µM*
COc1ccc(N=Cc2ccccc2O)cc1	.	12.1%	.	5.1%	.
SMILES	RECQ1 inh	FEN1 inhibitor	APE1 inh	WRN inhibitor	BLM helicase inh
O=C(O)CN1C(=O)/C(=C\c2cc(Br)ccc2OCc2ccc(Cl)cc2)SC1=S	.	?	-7.6%	56.2µM*	-23.4%
Cc1c(/C=N\NC(=O)C2COc3ccc(C(C)(C)C)cc3O2)c2ccccc2n1C (centres undefined)	28.2µM*	-22.2%	-0.5%	-15.0%	-11.8%
CCOC(=O)C(=CNNc1cccc(Cl)c1)C(=O)OCC	-0.5%	-11.1%	1.8%	50.1µM*	-15.8%
O=C(c1nnsc1S(=O)c1ccc(Cl)cc1)N1CCOCC1 (centres undefined)	-5.9%	-14.7%	-2.5%	25.1µM*	-1.5%
CC(C)[C@H](NC(=O)[C@@H](Cc1c[nH]c2ccccc12)NC(=O)[C@H](Cc1ccc(O)cc1)NC(=O)[C@@H](N)CC(=O)O)C(=O)N[C@H](Cc1c[nH]c2ccccc12)C(=O)N[C@H](Cc1c[nH]c2ccccc12)C(=O)N[C@@H](CCCCN)C(N)=O	20µM*	.	14.7%	.	-11.6%
CCOc1ccc(Sc2cc(C(=O)NC(C)c3ccccc3)c3ccccc3n2)cc1 (centres undefined)	.	0.2%	.	.	-0.9%
CN(/N=C/c1ccc(-c2ccc([N+](=O)[O-])cc2)o1)c1ccccc1	.	5.4%	16.1%	-1.9%[57.1 µM]	-5.8%
CCc1ccc2[nH]c(=O)c(CN(Cc3ccccc3)Cc3nnnn3Cc3ccccc3)cc2c1	.	-13.3%	.	.	.
COc1cc2c(cc1OC)C(=O)C(Br)CC2 (centres undefined)	.	.	.	50.1µM*	.
CCCCC(CC)CN=C(N)NC(N)=NCCCCCCN=C(N)NC(N)=NCC(CC)CCCC (centres undefined)	13.7%	50.1µM*	-13.6%	89.1µM*	?
CCOC(=O)C(O)(NC(=O)c1cccnc1)C(F)(F)F (centres undefined)	-14.7%	8.3%	2.9%	10.2%	0.9%
C#CCOCCOCCOCCNc1nc(N2CCN(C(=O)CCCCCCCCCCNC(=O)Cn3cc(CCCCCN)nn3)CC2)nc(N2CCN(C(=O)CCCCCCCCCCNC(=O)[C@H](CO)n3cc(CCCCCN)nn3)CC2)n1	.	?	55.6%	79.4µM*	.
CCC(=O)N1c2ccccc2CC1C(=O)NCCN1CCN(c2cc(Cl)ccc2C)CC1 (centres undefined)	.	-3.1%	.	.	-0.6%
COc1ccc2c(c1)c(=O)oc1c(C)c(OCc3cc(C(=O)O)oc3C)ccc12	-9.0%	?	14.3%	50.1µM*	1.4%
COc1ccc(Cn2c3nc4ccccc4nc3c3c(=O)n(Cc4ccco4)cnc32)cc1	28.2µM*	.	?	.	-28.8%
Nc1c(/C=C2/C=CC(=O)C(O)=C2)c(=O)nc2sc(CC(=O)N3CCCCC3)nn12	.	-1.9%	1.89µM*	-3.0%	28.2µM*
Cc1ccnc(N=O)c1	.	50.1µM*	34.5%	4.3%	.
O=C(O)c1ccc(CSc2n[nH]c(-c3ccco3)n2)cc1	-7.5%	?	39.8µM*	?	-3.7%
Cc1nnc(Sc2cc(NCCO)c([N+](=O)[O-])c3nonc23)s1	i	39.8µM*	?	-23.9%[11.6 µM]	-6.9%
COc1cc(/C=C2\SC(=O)N(c3cccc(Cl)c3)C2=O)cc([N+](=O)[O-])c1O	i	89.1µM*	1.8%	50.1µM*	-8.9%
Nc1c(/C=C2/C=CC(=O)C(O)=C2)c(=O)nc2sc(CC(=O)N3CCCC3)nn12	.	?	10.6µM*	39.8µM*	-19.3%

Source: PubChem
